# About 83,000 compounds went through this panel and 20% of them were active in at least one assay; those are over-represented in the sample as a whole.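 The endpoint reported here, percent growth, reads 100 for growth as untreated, 0 for no net growth and -100 for all cells dead.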 A number with no mark means an inactive call. Active and inactive are the calls of the source. The calls were made as follows: active = growth percent below 10; inactive = the rest.
# What was measured:
# Assay in all cases: NCI-60 one-dose screen, 48 h (100 = growth as untreated, 0 = no growth, -100 = all killed)
# [1] = tested on: EKVX NSCLC; conditions: 10 µM
# [2] = tested on: SN12C renal; conditions: 10 µM unless noted
# [3] = tested on: UO-31 renal; conditions: 10 µM unless noted
# [4] = tested on: TK-10 renal; conditions: 10 µM unless noted
# [5] = tested on: CAKI-1 renal; conditions: 10 µM unless noted
# [6] = tested on: A498 renal; conditions: 10 µM unless noted
# [7] = tested on: MOLT-4 leukemia; conditions: 10 µM unless noted
# [8] = tested on: ACHN renal; conditions: 10 µM unless noted
# [9] = tested on: CCRF-CEM leukemia; conditions: 10 µM
Structure (SMILES),growth [1],growth [2],growth [3],growth [4],growth [5],growth [6],growth [7],growth [8],growth [9]
COc1cc(-c2nn(-c3ccc(NC(=O)c4cc(Cl)cc(Cl)c4)cc3)cc2-c2ccncc2)ccc1Cl,80.1%,91.9%,65.7%,69.4%,38.8%,78.9%,27.6%,–,–
COc1cc(-c2nn(-c3ccc(NC(=O)Nc4ccc(Cl)c(C(F)(F)F)c4)cc3)cc2-c2ccncc2)ccc1Cl,3.21% (active),26.2%,24.5%,-3.21% (active),-5.53% (active),–,1.77% (active),5.32% (active),–
CCCCn1c(Cc2ccc(OC)cc2)nc2cc(OC)c(OC)cc2c1=O,44.8%,88.6%,74.7%,–,–,62%,49.1%,80.9%,53.1%
O=[N+]([O-])c1ccc(-c2ncc(-c3ccc(O)cc3O)[nH]2)cc1,92.4%,101%,102%,124%,–,101%,99.1%,106%,-19.1% (active)
COc1cc(/C(=C2/O[C@@H]([C@H]3COC(C)(C)O3)[C@H]3OC(C)(C)O[C@@H]23)c2ccc3c(c2)OCO3)cc(OC)c1OC,74.3%,59.9%,–,70.7%,68.6%,–,106%,26.4%,93.1%
CCCCCCCCc1ccc(CCC(N)(CO)CO)cc1,54.8%,–,–,16.6%,16.1%,90.1%,-28.3% (active),-37.2% (active),-5.69% (active)
O=C(Nc1cccc2[nH]c(C(F)(F)F)nc12)c1ccc(F)cc1,–,81.8%,63%,113%,84%,–,65.5%,82.7%,51.7%
Cc1ccccc1-n1c(C)nc2cc(NC(=O)c3ccc(Cl)cc3)ccc2c1=O,51.5%,68.6%,77.8%,–,58.8%,60.6%,71.7%,48.1%,52.7%
COc1ccc2c(c1)cn1c3ccc(O)cc3[nH]c(=O)c21,47.9%,40.2%,–,13%,22.2%,40.7%,19.2%,14.8%,–
O=Nc1ccc(O)c2ccccc12,32.7%,-50.1% (active),38%,5.45% (active),14.1%,–,59.3%,19.9%,5.22% (active)
Cc1[nH]n(C(=S)Nc2nc3cc(Cl)c(F)cc3s2)c(=O)c1N=Nc1ccc(F)c(Cl)c1,80.1%,100%,93%,129%,–,65.8%,-16.5% (active),104%,19.3%
CC(C)(C)c1ccc(OCCOC(=O)CBr)cc1,126%,–,92.9%,109%,107%,107%,63%,–,56.2%
N#Cc1c2ncccc2c2nnc3cc(Cl)c(Cl)cc3n12,–,110%,76.3%,67.7%,70.3%,115%,98.9%,84.5%,–
C/C=C/C/C=C/[C@H](C)C[C@H](O)[C@@H]1C[C@@H]2O[C@H]2/C=C/[C@H](O)[C@@H](O)/C=C/C[C@H](C)CC(=O)O1,121%,79.1%,56.9%,42.8%,–,115%,81.5%,77.5%,51.3%
CCCCCCCCCC(C)NC(=O)CCl (stereo not drawn),–,–,–,–,93.4%,91.3%,72.1%,93%,–
COc1cc(-c2nn(-c3ccc(NC(=O)Nc4ccc(Cl)c(Cl)c4)cc3)cc2-c2ccncc2)ccc1Cl,33.6%,43.4%,33.4%,-12.6% (active),–,38.7%,9.31% (active),20.9%,11.7%

Structure (SMILES),growth [1],growth [2],growth [3],growth [4],growth [5],growth [6],growth [7],growth [8],growth [9]
O=C1OC(c2ccc(-c3ccccc3)cc2)=C/C1=C/c1c2ccccc2cc2ccccc12,65.5%,101%,92.8%,77.9%,–,83.7%,72.6%,97.6%,69.9%
COc1ccc2cn3c4ccc(O)cc4[nH]c(=O)c3c2c1,39%,51.7%,–,-2.48% (active),16.9%,–,15.2%,28.3%,29.2%
COc1cccc(-c2cc(-c3cc4ccccc4oc3=O)nc(N)n2)c1,99.2%,98.6%,55.8%,74.5%,–,127%,91.4%,98.3%,87.6%
CCN(CC)CCNc1ncnc2c1cnn2-c1ccc(Cl)cc1,82.8%,80.6%,–,118%,61.5%,73.1%,92.9%,92.6%,50.8%
COC(=O)C(Cc1cnc[nH]1)N1CC(=O)N2[C@@H](c3ccccc3)SC[C@H]2C1=O (stereo partly drawn),101%,107%,88.4%,–,94.1%,95.9%,99.7%,106%,99.6%
CCCCCCNc1nc(N2CCOCC2)c2[nH]c(NCCCCCC)nc2n1,-51.5% (active),-94.9% (active),-81% (active),-97.2% (active),–,–,-53.6% (active),-92.7% (active),-32.3% (active)
C/C=C/C/C=C/[C@H](C)C[C@H](O)[C@@H]1C[C@@H]2O[C@H]2/C=C/[C@@H]2OC(C)(C)O[C@H]2/C=C/C[C@H](C)CC(=O)O1,67.2%,38.2%,–,–,19.2%,96.5%,34.6%,38.4%,24.7%
COC(=O)CC(=O)C(=O)OC,–,107%,91.4%,–,133%,113%,97.9%,100%,–
CC(=O)N1CCN(CCNC(=O)n2cc(-c3ccncc3)c(-c3ccc(O)c(Cl)c3)n2)CC1,–,102%,131%,87.2%,136%,118%,85.8%,105%,95.8%
Clc1ccc(I)c2ccccc12,–,111%,82.6%,92.6%,95.6%,117%,98.9%,103%,–
O=C(Nc1ccc(-n2cc(-c3ccncc3)c(-c3ccc(Cl)c(O)c3)n2)cc1)Nc1ccc(Cl)c(C(F)(F)F)c1,1.43% (active),31.1%,-32.6% (active),-12.1% (active),-32.5% (active),63.6%,-1.95% (active),–,–
COc1ccc(C(=O)N2N=C(c3ccc(Br)cc3)CC2c2cn(-c3ccccc3)nc2-c2ccccc2)cc1 (stereo not drawn),78.5%,58.9%,84.5%,–,–,89.1%,46.1%,87.8%,–
Nc1nc(-c2cccc(Br)c2)cc(-c2cc3ccccc3oc2=O)n1,93.9%,99.9%,–,74.8%,92%,123%,82.4%,98.2%,77.1%
COC(=O)C(C(=O)OC)C(Br)C(Br)C(Br)c1ccccc1 (stereo not drawn),–,97.9%,77.7%,–,–,116%,63.8%,17.9%,-28.9% (active)
O=C(Nc1ccc(-n2cc(-c3ccncc3)c(-c3ccc(Cl)c(O)c3)n2)cc1)Nc1cc(C(F)(F)F)cc(C(F)(F)F)c1,–,30.1%,35.3%,–,8.54% (active),17.7%,9.3% (active),12%,2.13% (active)

# — PubChem BioAssay (NCI)
